According to PubChem BioAssay AID1671190 (National Center for Advancing Translational Sciences (NCATS), 2021):
Screen size: about 580,000 compounds; about 6,100 (1.1%) were called active. Inconclusive results (about 15%) are left out. Calls follow the shape of the dose curve; as a rule, active = well fitted inhibition curve with a large enough effect; inconclusive = small, poorly fitted or top-dose-only effect, or another doubt; inactive = no such curve, though single readings can be large or run the other way. Many of the other results were omitted from the sample, so actives are more common in it than they were.

What follows are compounds tested against Polyunsaturated fatty acid lipoxygenase ALOX12 (Homo sapiens) (UniProt P18054) (assay: Primary qHTS assay for inhibitors of human arachidonate 12S-lipoxygenase (ALOX12): Round 2). Conditions: purified 12hLO, xylenol orange hydroperoxide absorbance; series mostly up to 108 µM; activity change, negative = inhibition: at the top concentration.
Method in brief: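 Hydroperoxide product was detected by ferrous iron/xylenol orange as the 573 to 405 nm absorbance ratio. Arachidonic acid at 40 uM (final) was turned over for 30 min at room temperature by 150 nM human 12hLO, pH 7.0 Hepes buffer, after 15 min compound preincubation.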
% is scaled to controls: 0 for no effect and ±100 for the full control effect; potency is read from the fitted curve at half-maximal effect.

Sequence of Polyunsaturated fatty acid lipoxygenase ALOX12 (Homo sapiens) (P18054 whole entry, looked up): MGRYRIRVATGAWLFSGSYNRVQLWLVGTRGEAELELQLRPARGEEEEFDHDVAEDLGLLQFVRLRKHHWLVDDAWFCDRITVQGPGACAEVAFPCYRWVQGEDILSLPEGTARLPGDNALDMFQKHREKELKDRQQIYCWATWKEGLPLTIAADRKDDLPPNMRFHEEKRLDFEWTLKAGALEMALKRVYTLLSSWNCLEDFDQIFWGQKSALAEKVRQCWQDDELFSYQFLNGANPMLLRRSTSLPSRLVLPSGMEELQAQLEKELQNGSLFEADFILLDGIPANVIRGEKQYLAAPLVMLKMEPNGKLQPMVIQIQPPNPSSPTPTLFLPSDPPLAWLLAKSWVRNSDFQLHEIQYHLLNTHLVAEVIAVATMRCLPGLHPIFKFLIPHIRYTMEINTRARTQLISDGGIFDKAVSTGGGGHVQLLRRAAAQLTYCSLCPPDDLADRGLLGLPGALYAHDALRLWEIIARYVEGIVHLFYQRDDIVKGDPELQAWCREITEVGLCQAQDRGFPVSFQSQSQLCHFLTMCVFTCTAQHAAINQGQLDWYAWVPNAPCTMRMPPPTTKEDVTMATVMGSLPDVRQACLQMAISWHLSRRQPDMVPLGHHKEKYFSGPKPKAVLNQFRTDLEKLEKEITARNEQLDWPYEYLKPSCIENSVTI

| SMILES | activity change, negative = inhibition | Potency |
| --- | --- | --- |
| COc1ccc(Cl)cc1NC(=O)/C(C#N)=C/c1coc2ccc(Cl)cc2c1=O | -20.8% (inactive) | – |
| Cc1nc2cc(NC(=O)C3CC(=O)N(CC4CC4)C3)ccc2o1 (stereo not given) | 0.248% (inactive) | – |
| Cc1noc(-c2ccc(OC(F)(F)F)cc2)c1C(=O)NCc1ccc2c(c1)OCO2 | 47.3% (inactive) | – |
| CC(=O)C(=Cc1ccc(-c2cccc([N+](=O)[O-])c2)o1)C(C)=O | – | 0.631 µM (active) |
| CCc1ccc(NC(=O)Cc2nc(-c3c(N)n(C)c(=O)n(C)c3=O)cs2)cc1 | -21.8% (inactive) | – |
| CCc1ccc(C(=O)Nc2ccccc2C#N)s1 | -101% (inactive) | – |
| CC(C)NC(=O)N1Cc2[nH]cnc2C[C@H]1c1nc(-c2ccc(Cl)cc2)no1 | – | 14.1 µM (active) |
| O=C(c1ccc2ncccc2c1)N1CCC2(CC1)NCCc1c2[nH]c2ccccc12 | 30.9% (inactive) | – |
| CN(C)S(=O)(=O)c1ccc(C(=O)NCCN=C2NS(=O)(=O)c3ccccc32)cc1 | 1.56% (inactive) | – |
| O=C(O)c1ccc(Nc2nc(-c3ccc4ccccc4c3)cs2)cc1O | – | 31.6 µM (active) |
| O=C(Nc1ccccc1F)N1CC2CCC(C1)N2Cc1ccc(-c2cccnc2)cc1 | 0.675% [at 6.33 µM] (inactive) | – |
| CCn1ncc(N2CCC(NC(=O)c3ccc(OC(C)C)cc3)CC2)cc1=O | 42.2% (inactive) | – |
| Cc1ccc(-n2ccc(C=O)c2)c(C)c1 | 9.12% (inactive) | – |
| COC(=O)C1=C(O)/C(=C/c2ccc(OCC(=O)Nc3ccccc3)cc2)N=C1C | – | 17.8 µM (active) |
| Cc1ccccc1N1CCCN(Cc2ccccc2OCCO)CC1 | 29.5% (inactive) | – |
| Cc1ccc(S(=O)(=O)N2CCOCC2)cc1NC(=O)c1ccncc1 | 5.28% (inactive) | – |
| Cc1nn2c(c1-c1ccccc1C(C)C)N(C(=O)c1cccc(C#N)c1)CCC2 | -3.15% [at 176 µM] (inactive) | – |
| CCc1c(C)sc(NC(=O)C2c3ccccc3Oc3ccccc32)c1C(=O)OC(C)C | 0% (inactive) | – |
| COC(=O)C1=C(C)N=C2SC=C(CC(=O)NCc3ccccc3F)N2C1c1ccccc1Cl (stereo not given) | 13.3% (inactive) | – |
| OC1CC([C@@H](Cc2ccccn2)NC2CCC3(CCNCC3)CC2)C1 (stereo not given in full) | -5.73% (inactive) | – |
| CCn1ccnc1CN(C)Cc1cccc(OCC(O)CN(C)C2CCCCC2)c1 (stereo not given) | 82.8% (inactive) | – |
| O=C(Oc1ccccc1Cl)c1ccc(N2CCOCC2)c([N+](=O)[O-])c1 | -10% (inactive) | – |

| SMILES | activity change, negative = inhibition | Potency |
| --- | --- | --- |
| O=C(COc1ccc(Cl)cc1Cl)NCCCNC(=O)c1cnccn1 | 0.217% (inactive) | – |
| CCCCc1ccc(C(=O)Cn2nnc(-c3cccc(F)c3)n2)cc1 | -34.4% (inactive) | – |
| Cc1ccc(/C=C/C(=O)Nc2ccc([N+](=O)[O-])c(NC(=O)/C=C/c3ccc(C)o3)c2)o1 | – | 6.31 µM (active) |
| COC(=O)c1c(NC(=O)CCCOc2ccccc2)sc2c1CCC(C)C2 (stereo not given) | 0% (inactive) | – |
| Cc1ccc(CN2CCN(c3nc4ccccc4o3)CC2CCO)cc1 (stereo not given) | 15.7% (inactive) | – |
| O=C(Nc1ccc(Cl)cc1)c1csc([C@@H]2O[C@H](CO)[C@H](O)[C@H](O)[C@H]2O)n1 | -6.1% (inactive) | – |
| CNc1cc(-c2c(C)noc2C)ncn1 | -26.5% (inactive) | – |
| CC1(C)CC(=O)C(CCS(=O)(=O)OCC(F)(F)C(F)F)(CCS(=O)(=O)OCC(F)(F)C(F)F)C(=O)C1 | 2.97% (inactive) | – |
| CCOC(=O)N1CCN(C(=S)Nc2ccc(C)cc2C)CC1 | 0.181% (inactive) | – |
| COc1ccccc1-c1cc(NC(C)=O)c2ncc(-c3ccc(F)cc3)n2c1 | – | 44.7 µM (active) |
| Cc1cccc(NC(=O)c2ccccc2NC(=O)CN2CCN(S(=O)(=O)c3cccs3)CC2)c1 | 3.21% (inactive) | – |
| COc1ccc(Cl)cc1NC(=O)CCc1ncc(-c2ccc(C)cc2)o1 | -24.8% (inactive) | – |
| CSc1ccccc1NC(=O)C(C)Nc1ccc2c(c1)CCN2C(C)=O (stereo not given) | -8.13% (inactive) | – |
| Cc1cccc(NC(NC(=O)C(C)C)(C(F)(F)F)C(F)(F)F)c1 | -27.2% (inactive) | – |
| CC(C)N(C(=O)COC(=O)/C=C/c1cccc2cccnc12)c1ccccc1 | -2.31% (inactive) | – |
| Cc1cc(S(=O)(=O)N2CCCC2c2nnc3ccccn23)ccc1Br (stereo not given) | -1.64% (inactive) | – |
| O=S1(=O)CC/C(=N\Nc2ccc(F)cc2)c2ccsc21 | – | 31.6 µM (active) |
| CCOC(=O)Cn1c(=O)n(C2CCCCC2)c2nc(-c3cccc(OC)c3)nc(C(N)=O)c21 | -15.8% (inactive) | – |
| COc1ccc(-c2cn(-c3ccc(OC)cc3)c(=S)[nH]2)cc1 | – | 25.1 µM (active) |
| CCOc1ccc2[nH]c(=O)c(CN(CCCO)C(C)=O)cc2c1 | 13.7% (inactive) | – |
| COc1ccc(C2C(C#N)=C(N)N(c3ncn[nH]3)C3=C2C(=O)CCC3)cc1 (stereo not given) | 7.37% (inactive) | – |
| COc1cc(CNCCSc2nnnn2C)ccc1OCc1ccc(Cl)cc1Cl | – | 39.8 µM (active) |

| SMILES | activity change, negative = inhibition | Potency |
| --- | --- | --- |
| CCC(=O)N1c2ccccc2NC2=C(C(=O)CC(C)(C)C2)C1c1cc(OC)ccc1OC (stereo not given) | 9.28% (inactive) | – |
| CC(C)Nc1nc(N(c2ccccc2)c2ccccc2)nc(-n2ccnc2)n1 | 51.5% (inactive) | – |
| Oc1ccccc1CN1C[C@H](O)C[C@H]1c1nc(Cc2ccc(F)cc2Cl)no1 | -13.1% [at 176 µM] (inactive) | – |
| COc1ccccc1CCNS(=O)(=O)c1ccc(N2C(=O)C(C)(C)CS2(=O)=O)cc1 | -48.1% (inactive) | – |
| CCOC(=O)C1=C(NC(=S)NC(=O)c2ccccc2)c2ccccc2CC1(C)C | – | 22.4 µM (active) |
| CCOc1ccccc1OCCN | -30.9% (inactive) | – |
| CC(=O)c1ccccc1NCC(=O)NCC(F)(F)F | -15.2% (inactive) | – |
| CN(CCCNC1CCC2(CCNCC2)CC1)c1ccccc1 | – | 10 µM (active) |
| S=C(NN=Cc1ccccn1)Nc1ccccn1 | – | 39.8 µM (active) |
| CCCc1c(C)nc(Nc2nc(C)c3ccc(C)cc3n2)[nH]c1=O | -5% (inactive) | – |
| CCCCCCSc1ccc([C@@H]2[C@H]3C(=O)N(CC)C(=O)[C@H]3[C@]3(C(=O)OC)CCCCN23)cc1 | 44.9% (inactive) | – |
| CN(C)C(=O)C(NCCc1c[nH]c2ccccc12)c1ccccc1 (stereo not given) | 0.261% (inactive) | – |
| CCNc1ncc(CN2CCN(c3cccc(C(F)(F)F)c3)CC2)cn1 | 51.7% (inactive) | – |
| CCNc1nc(C(F)(F)F)c(C(=O)OCC)s1 | 40.4% (inactive) | – |
| COc1ccc(OCCSC(C)C(N)=O)cc1 (stereo not given) | 0.76% (inactive) | – |
| Cc1ccc(C(NC(=O)C2CCN(CCOc3ccc(Cl)cc3Cl)CC2)c2ccccn2)cc1 (stereo not given) | – | 56.2 µM (active) |
| COc1ccc(C2CC(=O)NC(SCC(=O)Nc3c(C)cccc3C)=C2C#N)cc1OC (stereo not given) | -3.6% (inactive) | – |
| CCOc1ccc(N2CC(NC(=O)CC(C)(C)C)CC2=O)cc1 (stereo not given) | -1.73% (inactive) | – |
| Cc1oc(C)c2c(=O)cc(-c3ccc4c(c3)OCO4)cc(OC(=O)c3ccc(Cl)cc3)c12 | 6.01% (inactive) | – |
| CC(=O)NC1(C)CN(Cc2ccc(-c3ccc4c(ccn4C)c3)s2)C1 | -9.28% [at 176 µM] (inactive) | – |
| COCCNc1cc(-c2c(C)noc2C)ncn1 | – | 39.8 µM (active) |
